Assay outcomes deposited in PubChem BioAssay by National Center for Advancing Translational Sciences (NCATS).
KDM5B inh – Primary screen for KDM5B Histone Demethylases FDH-coupled qHTS. 220,000 tested, 2.6% active. AID 1347165, 2019. KDM5B demethylase, FDH-coupled NADH fluorescence (FDH is formaldehyde dehydrogenase). Lysine-specific demethylase 5B (Homo sapiens), Q9UGL1. Potency, µM (doses to about 57.7 µM), actives largely listed as inhibitors; also: nearly all actives have a fitted effect of over 70% in size
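qHTS format, multiple compound concentrations. Buffer 50 mM HEPES pH 7.5/0.01% Tween-20; 200 nM KDM5BΔAP final; 10 min compound preincubation; substrate-mix levels 12.5 µM peptide, 25 µM α-KG, 0.25 mM NAD⁺; 30 min RT; ΔRFU.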
SNCA viab count – GF-AFC viability counterscreen for inhibitors of alpha-synuclein gene (SNCA) expression | HEK-293-SNCA-luc viability, GF-AFC fluorescence, 24 h | Potency, µM (top dose mostly 57.1 µM), hits mostly cytotoxic | 150,000 tested, 0.12% active | AID 1671193, 2021; also: nearly all actives have a fitted effect of over 30% in size
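HEK-293-SNCA-luc cells (1500/well) plated 24 h, then exposed 24 h to a dilution series; GF-AFC added 30 min at 37C, fluorescence 405/540 nm; normalised to medium-only and DMSO wells, Hill fit.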
IP6K1 inh – Primary qHTS assay for small molecule inhibitors of Inositol hexaphosphate kinase 1 (IP6K1) | Inositol hexakisphosphate kinase 1 (Homo sapiens), Q92551 | activity change, % (series mostly up to about 58 µM) | IP6K1 kinase, ADP-Glo luminescence, 2 h; hits give low values | 140,000 tested, 0.81% active; in the data active = activity change below about -25%
Target sequence (Q92551 whole entry, looked up): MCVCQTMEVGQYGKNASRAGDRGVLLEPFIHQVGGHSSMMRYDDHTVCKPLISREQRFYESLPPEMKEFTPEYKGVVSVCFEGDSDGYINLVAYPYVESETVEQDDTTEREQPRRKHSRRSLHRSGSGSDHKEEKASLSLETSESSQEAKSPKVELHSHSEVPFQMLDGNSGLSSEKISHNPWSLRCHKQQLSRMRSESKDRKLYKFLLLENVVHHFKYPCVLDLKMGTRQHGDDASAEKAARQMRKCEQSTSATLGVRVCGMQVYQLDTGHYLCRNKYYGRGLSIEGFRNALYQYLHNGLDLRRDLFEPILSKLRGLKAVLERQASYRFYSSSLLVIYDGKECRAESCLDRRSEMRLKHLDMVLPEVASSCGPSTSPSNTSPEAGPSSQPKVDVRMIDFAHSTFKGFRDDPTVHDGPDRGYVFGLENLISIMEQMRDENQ
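ADP-Glo luminescence measures ADP made by human IP6K1 during a 2 h RT reaction with ATP/IP6 (mix at 1.3 mM/130 uM); top library doses 57.5 and 19.1 uM final.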
SNCA expr inhib – Primary qHTS assay for inhibitors of alpha-synuclein gene (SNCA) expression; HEK-293 SNCA-luciferase knock-in, luminescence, 24 h; Potency, µM (series often up to 57.2 µM), most hits filed as inhibitors; 140,000 tested, 0.17% active; AID 1671194, 2021; also: nearly all actives have a fitted effect of over 45% in size
IP6K1 inh cnf – Confirmatory qHTS assay for small molecule inhibitors of Inositol hexaphosphate kinase 1 (IP6K1). shares compounds with IP6K1 inh. recombinant IP6K1 kinase, ADP-Glo luminescence, 2 h. Potency, µM (titrated, usually from 49 µM), hits mostly inhibitors. 1,200 tested, 13% active. AID 1645852, 2021; also: nearly all actives have a fitted effect of over 65% in size
Numbers stand for hits; ! = not confirmed by another sample; [ ] = another dose, or the depositor's remark. In the library only some 3% were active in any assay of this set; here they are far more common. Unless noted, calls follow the shape of the dose curve; as a rule, active = well fitted curve in the direction sought with a large enough effect; inconclusive = small, poorly fitted or top-dose-only effect, or another doubt; inactive = no such curve, though single readings can be large; an effect the other way counts as inactive or inconclusive.

Screening Cc1ccc(-c2cccc(CN3CCCC(NC(=O)Nc4ccc(Cl)cc4)C3)c2)cc1Cl (stereo unspecified) returned IP6K1 inh inactive.
For CC(C)NC(=O)NCCNC(=O)c1cccc(-c2ccsc2)c1 the results were SNCA viab count inactive[12.5 µM], IP6K1 inh inactive and SNCA expr inhib inconclusive.
CC#CCn1cc2c3c(cccc31)[C@H](CC(C)C)N[C@H](C(=O)N1CCN(C)CC1)C2 was read as KDM5B inh inconclusive, SNCA viab count inactive, IP6K1 inh inactive and SNCA expr inhib inactive.
For O[C@@H]1CCC2CC1[C@@H](O)CN2Cc1ccc(-c2ccccc2)cc1 (stereo partly specified) the results were IP6K1 inh inactive.
For COc1ccccc1N1CCN(S(=O)(=O)c2ccc(F)c(C(=O)Nc3ccc(C)c(F)c3)c2)CC1 the results were KDM5B inh inconclusive, SNCA viab count inactive, IP6K1 inh -28.1, SNCA expr inhib inactive and IP6K1 inh cnf inactive.
`Cn1nccc1C(=O)N1CCC(Oc2ccc(-c3noc(-c4ccccc4)n3)cc2)C1` (stereo unspecified) gave SNCA viab count inactive, IP6K1 inh inactive and SNCA expr inhib inactive.
CN1CCOc2c(C(=O)NCc3cccnc3)cc(-c3ccc(O)c(F)c3)cc21 was read as KDM5B inh inconclusive, SNCA viab count inactive, IP6K1 inh inactive and SNCA expr inhib inactive.
For O=C(Nc1ccc(Cl)cc1)N1CCN(C(=O)c2cccc(-c3ccccn3)c2)CC1 the results were SNCA viab count inactive[12.5 µM], IP6K1 inh inactive and SNCA expr inhib inactive.
Screening O=Nc1c(-c2c(O)[nH]c3cc(Br)ccc23)[nH]c2ccccc12 returned SNCA viab count 25.1µM!, SNCA expr inhib inactive and IP6K1 inh cnf 3.66µM.
For CN1CCC[C@@H]1c1cccnc1 the results were SNCA viab count inactive, IP6K1 inh -31, SNCA expr inhib inactive and IP6K1 inh cnf inactive.
For O=C(Nc1cccc(F)c1)Nc1ccnn1C1CCN(C(=O)C2CCC2)CC1 the results were KDM5B inh inactive, SNCA viab count inactive, IP6K1 inh -32, SNCA expr inhib inactive and IP6K1 inh cnf inactive.
For O=C(Cc1[nH]nc2ccccc12)N[C@H](c1ccc2c(c1)CCO2)C1CC(O)C1 (stereo partly specified) the results were KDM5B inh inactive, SNCA viab count inactive, IP6K1 inh -36, SNCA expr inhib inactive and IP6K1 inh cnf inactive.
`NC(=O)N1CCC(CC(=O)N2CCC(C3c4ncc(Br)cc4CCc4cc(Cl)cc(Br)c43)CC2)CC1` (stereo unspecified) gave SNCA viab count inconclusive, IP6K1 inh -39.9 and IP6K1 inh cnf inconclusive.
`CCn1cnc2c(=O)oc3ccc(S(=O)(=O)N4CCN(c5cc(C)ccc5C)CC4)cc3c21` gave KDM5B inh inactive, SNCA viab count inactive, IP6K1 inh -28, SNCA expr inhib inactive and IP6K1 inh cnf inactive.
For COC(=O)c1cccnc1-n1c(=O)c2cccnc2n(CC(=O)Nc2ccccc2F)c1=O the results were KDM5B inh inconclusive, SNCA viab count inactive, IP6K1 inh -28.1, SNCA expr inhib inactive and IP6K1 inh cnf inactive.
Screening COc1ccc(CCCc2nnc(SCC(=O)Nc3cccc(C)c3)o2)cc1 returned KDM5B inh inconclusive, SNCA viab count inactive, IP6K1 inh -33, SNCA expr inhib inactive and IP6K1 inh cnf inactive.
O=C(c1ccc(Cl)cc1)N1CCN(c2nccc(Nc3ccccc3Cl)n2)CC1 was read as SNCA viab count inactive, IP6K1 inh inactive and SNCA expr inhib inconclusive.
Screening O=C(NCC1CC1)c1ccc2nnc(Cc3ccco3)n2c1 returned SNCA viab count inactive, IP6K1 inh -27!, SNCA expr inhib inactive and IP6K1 inh cnf inconclusive.
For COc1ccccc1-n1c(=O)c(C(=O)N2CCN(c3ncccn3)CC2)nc2cccnc21 the results were SNCA viab count inactive, IP6K1 inh inactive and SNCA expr inhib inactive.
Cc1ccc(S(=O)(=O)c2nc(-c3ccco3)oc2SCc2ccc(F)cc2)cc1 was read as KDM5B inh inconclusive, SNCA viab count inactive, IP6K1 inh -27.6, SNCA expr inhib inactive and IP6K1 inh cnf inactive.
